Data on five molecules can be found in PubChem BioAssay.

Calls of active or inactive are those of the source.

For assay [1], the system named is Human papillomavirus type 1a protein E7 (residues 44-93). As to the kind of experiment: small molecules binding HPV E7 44-93 – biochemical, small-molecule microarray, residues 44-93, 635 nm fluorescence, primary screen (AID 1108).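 Further: E7 fragment applied at 1 µg/mL in TBST for 1 h at 4 C; score combines spot fluorescence with its signal to noise ratio.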 The following applies: fluorescence 635 nm, higher = more signal.
The nature of assay [2]: hepatitis C replication reporter changes, two-sided – Huh7 cells, luciferase reporter, HCV replication inhibitor project, primary screen (AID 1109).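 Further: huh7 hepatoma cells harbouring a luciferase neomycin HCV replicon reporter; luciferase luminescence as measure of HCV replicon replication; test concentration not given here.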 The conditions noted are these: Huh7 HCV replicon luciferase reporter, 48 h; higher = more signal.
Assay [3] deals with Left-right determination factor 2 (Homo sapiens) (UniProt O00292). Description: small molecules binding LEFTY2 protein – biochemical, small-molecule microarray, 635 nm fluorescence scan, primary screen (AID 1110). The following applies: higher = more signal.
The target in assay [4] is Calmodulin-1 (Homo sapiens) (UniProt P0DP23). As to the kind of experiment: small molecules binding calmodulin-1 with EGTA – biochemical, small-molecule microarray, Cy5-labelled CALM1, profiling panel (AID 1111).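 Further: labelled calmodulin applied in Tris saline Tween buffer holding calcium plus EGTA and DTT.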 The following applies: Cy5-CALM1 binding fluorescence, higher = more signal.
For assay [5] the target is unchanged. As to the kind of experiment: small molecules binding Ca-loaded calmodulin-1 – biochemical, small-molecule microarray, Cy5-labelled CALM1, plus calcium, artefact control for SMM control-protein annotation, profiling panel (AID 1112).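 Further: score merges spot fluorescence with signal to noise from triplicate slides.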 The conditions noted are these: Cy5-CALM1 binding fluorescence, higher = more signal.
The nature of assay [6]: probe aWnt5a binding to arrayed compounds – biochemical, biotinylated probe, 635/667 nm fluorescence, primary screen (AID 1113).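 Further: score merges 667 nm fluorescence intensity with signal-to-noise per printed feature.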 The conditions noted are these: small-molecule microarray, higher = more signal.
Assay [7] in a line: probe aShh binding to arrayed compounds – biochemical, biotinylated probe, 635/667 nm fluorescence, primary screen (AID 1114).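 Further: probe is biotin-labelled aShh protein from a stem cell growth factor screen; measures binding of labelled protein to compounds printed on the slide; score merges feature fluorescence at 667 nm with signal-to-noise.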 The following applies: small-molecule microarray, higher = more signal.
A short description of assay [8]: probe aNog binding to arrayed compounds – biochemical, biotinylated probe, 635/667 nm fluorescence, primary screen (AID 1115).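 Further: probe is biotinylated aNog protein used at 0.15 µg/mL for 1 h at 4 C; z-score combines 667 nm fluorescence of each spot with its signal to noise.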 The conditions noted are these: small-molecule microarray, higher = more signal.
Assay [9] concerns the target Torsin-1A-interacting protein 1 (Homo sapiens) (UniProt Q5JTV8). As to the kind of experiment: compound microarray binding of lysate hLAP1 – cell lysate, small-molecule microarray, COS7 lysate, 635/667 nm fluorescence, primary screen (AID 1116). The conditions noted are these: 635 nm fluorescence, higher = more signal.
For assay [10], the target named is Alpha-bungarotoxin (Bungarus multicinctus) (UniProt P60615). Description: compounds binding labelled alpha-BTX control protein – biochemical, small-molecule microarray, Alexa647 label, 635/667 nm fluorescence, artefact control for SMM control protein annotation, profiling panel (AID 1117). The following applies: alpha-BTX-A647 binding fluorescence, higher = more signal.

A further assay addresses Albumin (Bos taurus) (UniProt P02769). As to the kind of experiment: compounds binding labelled BSA control protein – biochemical, small-molecule microarray, Alexa647 label, 635/667 nm fluorescence, artefact control for SMM control protein annotation, profiling panel (AID 1118).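 Further: score merges 667 nm emission intensity and signal-to-noise per printed compound spot.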 The following applies: BSA-A647 binding, fluorescence 635 nm, higher = more signal.
The nature of assay [11]: probe aXIP binding to arrayed compounds – biochemical, NeuroSMM set, 635/667 nm fluorescence, primary screen (AID 1119).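 Further: probe is the protein aXip251-270 applied at 1 µg/mL to compound-printed slides; binding of probe to printed compounds measured as 667 nm fluorescence plus signal to noise.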 The following applies: small-molecule microarray, higher = more signal, called active from +8 up or from −8 down.
Assay [12] can be described thus: probe aNOTCH3 binding on compound microarray – biochemical, small-molecule microarray, 635/667 nm fluorescence, primary screen (AID 1120).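 Further: probe is a biotin-tagged antibody raised against NOTCH3 rather than NOTCH3 protein; score merges spot fluorescence near 667 nm with spot signal to noise.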 The following applies: higher = more signal.
A short description of assay [13]: probe aNOTCH2 binding on compound microarray – biochemical, small-molecule microarray, 635/667 nm fluorescence, primary screen (AID 1121).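 Further: score merges feature fluorescence read at 667 nm with its signal to noise.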 The conditions noted are these: higher = more signal.
In assay [14] the target is Carbonic anhydrase 2 (Homo sapiens) (UniProt P00918). Description: compounds binding carbonic anhydrase 2 – biochemical, small-molecule microarray, Alexa647-labelled CAII, profiling panel (AID 1122). The following applies: CAII-A647 binding fluorescence, higher = more signal.
A short description of assay [15]: COS7 lysate on small-molecule microarray, probe aHis, 635 nm (AID 1123).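 Further: z-score combines 667nm fluorescence intensity with signal-to-noise per printed compound spot.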 The conditions noted are these: COS7 cell lysate, fluorescence, higher = more signal.
Assay [16] can be described thus: probe aLAP1 signal on lysate-treated microarray – cell lysate, small-molecule microarray, COS7 lysate, primary screen (AID 1124).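 Further: lysate comes from COS7 cells expressing LAP1 and is applied at 0.3 µg/mL; score merges spot fluorescence near 667 nm with signal-to-noise over triplicate slides.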 The following applies: probe aLAP1, fluorescence, higher = more signal.
The test system of another assay is Sam68 (KHDRBS1). As to the kind of experiment: compounds binding KHDRBS1 protein – biochemical, small-molecule microarray, 635 nm fluorescence, primary screen (AID 1125).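 Further: score merges 667 nm channel intensity with signal to noise over triplicate slides.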 The following applies: higher = more signal.
The test system of assay [17] is Chordin-like protein 2 (CHRDL2). Description: compounds binding chordin-like 2 – biochemical, small-molecule microarray, 635 nm fluorescence, primary screen (AID 1126).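 Further: printed compound slides probed with Chrdl2 protein at 4 µg/mL for 1 h at 4 C; score merges 667 nm emission intensity with signal to noise over three replicate slides.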 The following applies: fluorescence 635 nm, higher = more signal.
Assay [18] addresses Concanavalin-A (Canavalia ensiformis) (UniProt P02866). As to the kind of experiment: compounds binding concanavalin A lectin – biochemical, small-molecule microarray, Alexa647 label, 635 nm, artefact control for SMM control protein annotation, primary screen (AID 1127).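 Further: z combines 667 nm emission intensity with signal-to-noise across three replicate slides.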 The following applies: ConA-A647 binding fluorescence, higher = more signal.

Albumin (Bos taurus), sequence (P02769 whole entry, looked up): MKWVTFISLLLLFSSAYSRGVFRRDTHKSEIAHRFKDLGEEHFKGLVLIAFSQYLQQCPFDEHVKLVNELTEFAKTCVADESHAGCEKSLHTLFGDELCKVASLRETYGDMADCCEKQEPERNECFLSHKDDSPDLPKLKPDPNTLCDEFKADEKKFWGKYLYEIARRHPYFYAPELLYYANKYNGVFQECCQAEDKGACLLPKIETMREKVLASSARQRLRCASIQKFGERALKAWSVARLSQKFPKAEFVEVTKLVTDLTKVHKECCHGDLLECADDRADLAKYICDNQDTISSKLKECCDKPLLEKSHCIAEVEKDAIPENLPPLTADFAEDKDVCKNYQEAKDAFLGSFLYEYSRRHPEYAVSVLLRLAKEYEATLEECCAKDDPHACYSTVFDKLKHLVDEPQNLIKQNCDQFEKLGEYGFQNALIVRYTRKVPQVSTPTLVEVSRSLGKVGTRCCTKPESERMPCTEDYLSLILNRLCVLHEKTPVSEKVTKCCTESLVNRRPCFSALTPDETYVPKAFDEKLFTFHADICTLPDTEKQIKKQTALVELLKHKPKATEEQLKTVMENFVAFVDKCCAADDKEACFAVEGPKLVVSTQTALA
Concanavalin-A (Canavalia ensiformis), sequence (P02866 whole entry, looked up): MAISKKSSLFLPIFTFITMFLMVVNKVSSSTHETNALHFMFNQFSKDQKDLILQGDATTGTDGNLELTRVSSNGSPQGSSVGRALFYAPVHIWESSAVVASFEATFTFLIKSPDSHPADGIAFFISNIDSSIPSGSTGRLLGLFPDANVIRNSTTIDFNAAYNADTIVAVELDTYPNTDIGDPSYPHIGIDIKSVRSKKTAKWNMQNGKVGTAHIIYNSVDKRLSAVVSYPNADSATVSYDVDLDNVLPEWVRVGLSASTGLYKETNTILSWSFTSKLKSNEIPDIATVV
Left-right determination factor 2 (Homo sapiens), sequence (O00292 whole entry, looked up): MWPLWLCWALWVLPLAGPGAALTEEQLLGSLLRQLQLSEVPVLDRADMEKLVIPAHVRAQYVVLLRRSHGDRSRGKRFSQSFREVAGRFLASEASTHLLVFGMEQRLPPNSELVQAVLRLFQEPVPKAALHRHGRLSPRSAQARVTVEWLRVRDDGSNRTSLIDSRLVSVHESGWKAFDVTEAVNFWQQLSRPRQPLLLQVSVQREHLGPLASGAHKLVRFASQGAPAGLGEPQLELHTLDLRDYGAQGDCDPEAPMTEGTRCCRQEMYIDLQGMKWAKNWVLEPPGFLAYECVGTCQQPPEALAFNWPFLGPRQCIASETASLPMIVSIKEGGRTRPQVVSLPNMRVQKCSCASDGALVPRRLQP
Alpha-bungarotoxin (Bungarus multicinctus), sequence (P60615 whole entry, looked up): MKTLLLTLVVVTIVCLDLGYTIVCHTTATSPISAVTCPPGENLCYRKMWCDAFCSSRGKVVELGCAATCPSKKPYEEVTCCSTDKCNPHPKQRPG
Torsin-1A-interacting protein 1 (Homo sapiens), sequence (Q5JTV8 whole entry, looked up): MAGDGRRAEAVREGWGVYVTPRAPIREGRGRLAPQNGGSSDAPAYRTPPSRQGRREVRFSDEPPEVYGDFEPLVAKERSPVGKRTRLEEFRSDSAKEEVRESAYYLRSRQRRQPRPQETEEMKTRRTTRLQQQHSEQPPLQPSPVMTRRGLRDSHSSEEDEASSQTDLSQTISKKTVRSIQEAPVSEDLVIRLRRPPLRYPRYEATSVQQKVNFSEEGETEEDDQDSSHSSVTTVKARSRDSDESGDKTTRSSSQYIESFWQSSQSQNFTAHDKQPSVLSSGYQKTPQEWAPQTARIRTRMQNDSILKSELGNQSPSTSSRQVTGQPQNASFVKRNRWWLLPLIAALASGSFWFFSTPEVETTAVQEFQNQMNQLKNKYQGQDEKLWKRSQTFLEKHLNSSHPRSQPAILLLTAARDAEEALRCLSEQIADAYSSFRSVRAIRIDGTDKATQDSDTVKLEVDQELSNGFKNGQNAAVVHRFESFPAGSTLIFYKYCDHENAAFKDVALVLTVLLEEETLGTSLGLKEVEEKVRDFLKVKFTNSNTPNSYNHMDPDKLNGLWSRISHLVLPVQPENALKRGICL

Turning to `O=C1O[C@H](c2ccccc2)[C@H](c2ccccc2)N2[C@H]1[C@@H](C(=O)NC[C@H](O)c1ccccc1)[C@]1(C(=O)Nc3ccc(C#CC4(O)CCCCCC4)cc31)[C@H]2c1ccc(OCCO)cc1`, the composite z-score in assay [1] was 1.27; in [3], -0.12; in [4] it was 0.67; in assay [5], 0.623; in [6], -0.0276; in assay [7], -0.106. In addition, the composite z-score in assay [8] is 0.319; in assay [9] it was 0.933; in assay [10], 1.41; in the assay with Albumin (Bos taurus) it was 0.579; in assay [12], 0.108; in assay [13] it was -0.109. Further, the composite z-score in assay [14] is 0.603; in assay [15], 1.92; in assay [16] it was -0.0049; with Sam68 (KHDRBS1) it was 1.31; in assay [17], 0.088; in [18], 1.16. In assay [2], this molecule had a z-score of -2.41. The composite Z-score in assay [11] is 0.248 (inactive).

For the molecule `CCN1C(C)=C(C(=O)OC)[C@@H](c2ccccc2)N2C(=O)[C@@]3(C(=O)OC)O[C@@]12[C@@H]1C(=O)CCC[C@@H]13`, the composite z-score is 0.0258 in assay [1]; 1.38 in assay [3]; -1.2 in [4]; -1.08 in assay [5]; -0.0758 in [6]; 0.0637 in assay [7]. For the same molecule, the composite z-score was -0.43 in assay [8]; 0.157 in assay [9]; -0.954 in [10]; -0.439 with Albumin (Bos taurus); -0.0345 in assay [12]; -0.195 in [13]. For the same molecule, the composite z-score is 0.558 in assay [14]; -0.503 in assay [15]; -0.227 in assay [16]; 0.475 with Sam68 (KHDRBS1); 1.46 in assay [17]; -0.92 in [18]. This molecule also showed a z-score in assay [2] of -0.216. Further, in assay [11], the composite Z-score is -0.166 (inactive).

`CCOC(=O)C1=CCC(c2cccc3ccccc23)N(S(=O)(=O)c2ccc(C)cc2)C1` (stereo not given): the composite z-score is 1.09 in [1]; 0.0938 in assay [3]; 1.47 in assay [4]; 0.509 in assay [5]; 0.0763 in assay [6]; 0.203 in assay [7]. In addition, the composite z-score in [8] was 0.276; in assay [9], 0.871; in assay [10], 1.3; with Albumin (Bos taurus), 0.816; in assay [12], 0.056; in assay [13], -0.0731. Besides, the composite z-score in [14] is 0.401; in assay [15], 1.41; in assay [16], 0.117; with Sam68 (KHDRBS1), 1.12; in assay [17], 0.341; in assay [18], 1.08. In assay [2], this molecule yielded a z-score of -0.874. Besides, the composite Z-score in assay [11] was 0.494 (inactive).

Turning to `CO[C@H]1COC(=O)[C@H](C)NC(=O)CC=C[C@@H](C)[C@H](NS(=O)(=O)c2ccc(C)cc2)COC(=O)CC=C[C@@H]1C`, the composite z-score in assay [1] was -0.9; in assay [3], 0.285; in assay [4], -1.11; in [5] it was -1.46; in assay [6] it was -0.137; in [7], -0.0709. Moreover, the composite z-score is -0.12 in [8]; 0.368 in assay [9]; -0.555 in assay [10]; -0.524 in the assay with Albumin (Bos taurus); -0.152 in assay [12]; -0.146 in assay [13]. In addition, the composite z-score in assay [14] is 0.651; in assay [15], -0.616; in assay [16], -0.177; with Sam68 (KHDRBS1), -1.03; in assay [17], 1.41; in [18], -0.206. Besides, the z-score in [2] is -0.05. The composite Z-score in [11] was 0.0426 (inactive).

On to `CC1CC/C=C\[C@H]2OC34C=CCN(Cn5nnc6ccccc65)C(=O)[C@H]3N(C(C)CO)C(=O)[C@@H]4C2C(=O)O1` (stereo not given in full), for which the composite z-score in assay [1] is -0.132; in assay [3], -0.371; in assay [4], -0.45; in assay [5], -0.223; in assay [6], -0.184; in assay [7] it was -0.123. In addition, the composite z-score in assay [8] is 0.34; in [9], 0.413; in assay [10], -0.465; with Albumin (Bos taurus), -0.178; in assay [12], -0.1; in assay [13], -0.189. In addition, the composite z-score in assay [14] was 0.797; in assay [15], -0.0502; in [16], 0.0114; in the assay with Sam68 (KHDRBS1), -0.579; in assay [17], -0.764; in assay [18], -0.309. For the same molecule, the z-score in assay [2] was -0.276. The composite Z-score in [11] was -0.105 (inactive).
